An excerpt weighted towards active compounds, which were near 27% of everything screened.
CYP2C9 inh = blockers of cytochrome P450 2C9 activity – biochemical, luminescence, ADME assay, primary screen. P11712. CYP2C9 Supersomes, luciferin-H conversion. inhibition, % at 5 µM. actives 20% (n = 96,000);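 active = blocking of liver enzyme CYP2C9 beyond about 50% at 5 µM, limit read from the data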
Target sequence (P11712 whole entry, looked up): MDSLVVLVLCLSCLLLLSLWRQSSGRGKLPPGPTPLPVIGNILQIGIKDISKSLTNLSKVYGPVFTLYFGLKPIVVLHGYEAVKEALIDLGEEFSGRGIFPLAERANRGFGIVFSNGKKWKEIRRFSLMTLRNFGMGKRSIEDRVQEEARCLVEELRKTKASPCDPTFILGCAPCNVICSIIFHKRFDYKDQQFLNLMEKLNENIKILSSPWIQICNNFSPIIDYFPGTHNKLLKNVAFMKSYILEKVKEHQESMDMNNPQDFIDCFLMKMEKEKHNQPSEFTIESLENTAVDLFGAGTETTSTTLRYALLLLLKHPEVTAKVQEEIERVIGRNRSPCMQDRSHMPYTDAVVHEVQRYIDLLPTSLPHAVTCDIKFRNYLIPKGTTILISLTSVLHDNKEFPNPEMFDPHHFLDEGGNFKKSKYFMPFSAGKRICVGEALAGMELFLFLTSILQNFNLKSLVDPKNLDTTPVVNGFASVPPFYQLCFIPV
PTK2B oligo ant = antagonists of Pyk2 self-association, primary screen, Q293 cells, FERM NanoBiT luminescence, HTS | Protein-tyrosine kinase 2-beta (Homo sapiens), Q14289 | hits give low values | z-score (the deposit names both 25 µM and 10 µM) | actives 0.83% (n = 99,000);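 active = Z-score of -3 or lower, scaled per plate to the spread of control and sample wells; inactive = z-score above -3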;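 also: negative z-score means lost luminescence so less FERM oligomerization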
CYP2C19 inhib = blockers of cytochrome P450 2C19 activity – biochemical, luminescence, ADME assay, primary screen; CYP2C19 Supersomes, luciferin-H EGE luminescence, 30 min; actives 21% (n = 96,000); inhibition, % at 5 µM; AID 778, 2007;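 active = CYP2C19 inhibition above a set limit at 5 µM in the primary screen, cut at about 50% in these data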;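 also: plate controls were negative control wells for no effect and 2.5 mM tranylcypromine positive control for full effect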
CYP2C9 act = human CYP2C9 activators, primary screen, biochemical, luminescence; recombinant CYP2C9, luciferin-H conversion; hits give high values; factor 1 = untreated enzyme, 0 = blocked; activation factor at 5 µM; actives 1.4% (n = 96,000); AID 1024, 2008;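 active = activation factor of 2 or more for CYP2C9 at a 5 µM dose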;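 also: 0 = sulfaphenazole-blocked wells and 1 = vehicle-only wells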
Cav32 inh = Cav3.2 calcium influx blockers – cell-based, Fluo-4 calcium fluorescence, FDSS, MLSMR library, primary screen; Cav3.2-expressing cells; hits give low values; B-score at 10 µM; actives 4% (n = 100,000);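 active = single-dose well whose peak fluorescence ratio is a statistical outlier from its plate by either plate-standardised score or position-corrected B-score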
CYP2C19 activ = human CYP2C19 activators, primary screen, biochemical, luminescence. recombinant CYP2C19, luciferin-H EGE luminescence; hits give high values; 0 = fully inhibited enzyme, 1 = untreated enzyme. 96,000 tested, under 10 active. Cytochrome P450 2C19 (Homo sapiens), P33261. AID 1025, 2008. activation factor at 5 µM;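 active = activation factor of at least 2 at 5 µM in the primary screen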;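 also: 0 = wells with 2.5 mM tranylcypromine and 1 = vehicle-only wells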
Numbers without * were called inactive; · = no result shown.

SMILES	CYP2C9 inh	PTK2B oligo ant	CYP2C19 inhib	CYP2C9 act	Cav32 inh	CYP2C19 activ
CN1CCN(S(=O)(=O)c2ccc(NC(=O)c3cccs3)cc2)CC1	-8	-0.63	-14	1.1	-0.99	1.1
CC(=O)c1sc2nc(-c3cccs3)cc(C(F)(F)F)c2c1N	67*	-1.2	58*	0.3	-1.4	0.4
CCCCOc1ccc(-c2nnn(CC(=O)Nc3ncc(CC(=O)OCC)s3)n2)cc1	76*	1.2	21	0.2	-2.4	0.8
COc1ccc(C(N)CCc2ccco2)cc1 (stereo not drawn)	14	-0.43	30	0.9	0.31	0.7
CCOC(=O)COc1c(Br)cc(/C=C2\SC(=O)N(CC(=O)N3CCCC3)C2=O)cc1OC	43	1.6	19	0.6	·	0.8
Cc1nnc(SCC(=O)NCc2ccco2)n1Cc1ccccc1	-5	-0.33	-5	1.1	-0.58	1.1
CC(=O)c1c(C)[nH]c(C(=O)NCc2ccccc2Cl)c1C	·	0.07	·	·	-0.55	·
CC(C)[C@H](NC(=O)OCc1ccccc1)C(=O)OCC(=O)NC1CCCCC1	81*	0.42	78*	0.2	-1.2	0.2
CC(C)c1ccc(NC(=O)N2CCC(c3nc4ccccc4o3)CC2)cc1	27	-0.54	13	0.7	-1.5	0.9
COc1ccc(C(=O)COC(=O)Cn2nnc3ccccc32)cc1Br	-20	0.2	-7	1.2	0.18	1.1
Cc1cc(-c2cc(C(=O)NCc3ccccc3)on2)nc(S(C)(=O)=O)n1	·	·	·	·	1.1	·
C[N+]1(CCOc2ccc([N+](=O)[O-])cc2)CCOCC1	-9	-0.62	-13	1.1	-0.14	1.1
O=C(CCn1cccc1)Nc1cccc(F)c1	7	0.08	50*	0.9	0.49	0.5
CC(C)NC(=O)CSc1nnc(-c2ccncc2)n1-c1ccccc1	58*	0.31	92*	0.4	0.033	0.1
c1ccc(-c2ccc(OCCCn3cncn3)cc2)cc1	71*	-0.07	70*	0.3	-0.88	0.3
Cc1ccc(C)n1-c1ccc(-n2cnnn2)cc1	20	1.9	74*	0.8	0.64	0.3
O=C(CCCC(=O)N(CC(=O)NC1CCCC1)Cc1ccccc1)Nc1ccccn1	50*	0.61	46	0.5	0.52	0.5
COc1ccccc1OCC(=O)N/N=C1/SCC(=O)N1Cc1ccccc1	-9	0.32	14	1.1	1.1	0.9
CCCCc1ccc(N2C(=O)[C@@H]3C(CC(N)=O)NC4(C(=O)Nc5ccc(F)cc54)[C@@H]3C2=O)cc1 (stereo partly drawn)	25	-0.22	-8	0.8	0.2	1.1
CCCCCc1cc(=O)oc2c(C(CCN(CC)CC)c3cc(OC)c(OC)c(OC)c3)c(OC)cc(OC)c12 (stereo not drawn)	·	·	·	·	-0.52	·
O=C(Oc1c(Cl)cc(Cl)c2cccnc12)N1CCCCC1	54*	-0.07	64*	0.5	-0.35	0.4
COCCNC(=O)CSc1ncnc2sccc12	4	0.69	-7	1	0.57	1.1
O=C(c1ccc(Br)o1)N1CCN=C1SCc1cccnc1	64*	·	89*	0.4	1.3	0.1
CS(=O)(=O)N(CC(=O)NCCSc1ccc(Cl)cc1)c1ccc2c(c1)OCO2	62*	-0.24	69*	0.4	·	0.3
CCOC(=O)N1CCC(N2CC34C=CC(O3)C(C(=O)O)C4C2=O)CC1 (stereo not drawn)	-18	·	-4	1.2	-0.37	1
SMILES	CYP2C9 inh	PTK2B oligo ant	CYP2C19 inhib	CYP2C9 act	Cav32 inh	CYP2C19 activ
CCc1ccc(C2N(c3ccc(OC)cc3)C(=O)C3CCCN32)cc1 (stereo not drawn)	76*	·	33	0.2	0.063	0.7
O=c1[nH]c2cc3c(cc2cc1C(c1nnnn1Cc1ccccc1)N1CCCCCC1)OCCO3 (stereo not drawn)	18	0.14	14	0.8	0.27	0.9
O=C(CSc1nnc(C23CC4CC(CC(C4)C2)C3)o1)Nc1ccc(N2CCOCC2)c(Cl)c1	7	-3.3*	-4	0.9	0.99	1
Cc1cc(C)nc(SCc2nc3ncccn3c2Br)n1	-18	0.07	-1	1.2	1.2	1
CCCCOCCCNC(=O)c1ccc(OC)cc1	14	1.7	58*	0.9	0.64	0.4
O=C(Nc1ccc(Br)cc1)C(c1ccccc1)c1ccccc1	·	·	·	·	0.046	·
CCCc1cc(=O)[nH]c(Nc2cc(OC)ccc2OC)n1	43	-0.35	3	0.6	0.077	1
CC(=O)n1nc(-c2ccco2)nc1N	-7	0.77	-3	1.1	0.029	1
O=c1ccn(Cc2ccccc2)c(=O)n1Cc1ccccc1	16	0.51	78*	0.8	-0.51	0.2
CCSc1nn2c(=O)c3ccccc3nc2s1	49	-0.93	28	0.5	0.67	0.7
CCSc1nnc(-c2ccc(Cl)cc2Cl)o1	0	0.85	23	1	-0.35	0.8
C=CCn1c(C)cc(C(=O)CSc2nnc(NC(C)C)s2)c1C	18	0.05	73*	0.8	0.98	0.3
N#CC1=C(N)OC2=C(C(=O)CCC2)C1CCc1ccccc1 (stereo not drawn)	92*	-0.06	94*	0.1	-0.24	0.1
Cc1cc(N2CCCC2)c(C)cc1C=O	62*	1.7	28	0.4	-0.73	0.7
Cc1ccc(SCCNC(=O)c2ccccc2)cc1	23	-0.26	37	0.8	-0.45	0.6
COC(=O)CNC(=O)c1cccc(F)c1	4	0.94	-7	1	-0.42	1.1
COc1ccc(N2CCN(c3oc(COc4ccccc4)nc3C#N)CC2)cc1	·	0.1	·	·	-3.3	·
Cc1cccc(C)c1NC(=S)NN(Cc1ccccc1)c1ccccc1	10	0.19	45	0.9	-2.2	0.6
CCOc1ccc(NC(=O)c2ccc(CNc3c(NC4CCCCC4)c(=O)c3=O)cc2)cc1	-8	·	-13	1.1	·	1.1
Nc1nonc1C(=O)NCCNS(=O)(=O)c1ccc(Br)cc1	-13	-0.19	60*	1.1	0.61	0.4
Cc1cccnc1Nc1nc(-c2ccc(O)c(O)c2)cs1	76*	-0.82	66*	0.2	2.4	0.3

High-throughput results deposited in PubChem BioAssay by several laboratories.
